VDR inh: vitamin D3 receptor (human) inhibition; P11473; 400,000 compounds, 0.93% hits; Potency, µM, for the others: max response, negative = inhibition, most hits filed as inhibitors; VDR-SRC2-3 peptide fluorescence polarization, 2 h; AID 504847; note: potency is the fitted concentration of half-maximal effect
Target sequence (P11473 whole entry, looked up): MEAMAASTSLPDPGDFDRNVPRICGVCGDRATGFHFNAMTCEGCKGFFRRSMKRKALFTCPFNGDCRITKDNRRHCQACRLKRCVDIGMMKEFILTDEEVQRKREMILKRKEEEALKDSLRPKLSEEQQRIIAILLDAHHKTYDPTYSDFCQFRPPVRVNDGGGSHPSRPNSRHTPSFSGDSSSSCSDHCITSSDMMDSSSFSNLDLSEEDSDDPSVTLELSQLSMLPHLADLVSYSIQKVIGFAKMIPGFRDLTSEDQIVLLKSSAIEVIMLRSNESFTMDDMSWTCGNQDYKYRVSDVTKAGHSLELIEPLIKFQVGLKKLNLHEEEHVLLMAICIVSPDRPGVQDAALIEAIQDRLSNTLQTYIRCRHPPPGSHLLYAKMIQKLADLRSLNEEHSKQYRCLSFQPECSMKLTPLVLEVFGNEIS
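Reagent solutions, kept cold and dark, are dispensed first; compounds are then pinned in at 23 nl, plates briefly spun, and incubated 2 h at ambient temperature. Inhibition of VDR–SRC2-3 peptide binding is read by fluorescence polarization.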
Sfp PPTase inh: Sfp phosphopantetheinyl transferase inhibition; Q9F4F7; Biochemical Sfp PPTase activity, qHTS; Potency, µM, inactives show largest response in the series, negative = inhibition, actives largely listed as inhibitors; 310,000 compounds, 3.5% hits; AID 1490;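 note: the enzyme is Sfp with the accession as filed and its product quenches rhodamine fluorescence; potency is the fitted concentration of half-maximal effect; 0% = enzyme reaction without inhibitor and -100% = no enzyme wells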
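Step 1, compound plus 15 nM Sfp-PPTase, 15 min, room temperature. Step 2, add rhodamine-CoA (5 uM) and BHQ-2-YbbR (12.5 uM). Step 3, read 525/598 nm fluorescence at 0 and 30 min.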
PLK1 PBD block: PLK1 (human) polo-box domain binding inhibition; AID 720504; P53350; Potency, µM, for the others: max response, negative = inhibition, actives largely listed as inhibitors; 360,000 compounds, 2.8% hits; Plk1 PBD binding of FITC phosphopeptide, fluorescence polarization; note: potency is the fitted concentration of half-maximal effect; series mostly up to about 57 µM; nearly all actives have a fitted effect of over 65% in size
Mm-Cpn inhibitor: blocks the Methanococcus maripaludis chaperonin Mm-Cpn. purified Mm-Cpn ATPase, ADP Transcreener TR-FRET. Potency, µM (titrated, usually from 76.9 µM), for inactives: top-dose activity, negative = inhibition, hits mostly inhibitors. 330,000 compounds, 0.031% hits; note: potency is the fitted concentration of half-maximal effect; nearly all actives have a fitted effect of over 80% in size
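ATPase read-out: TR-FRET ADP immunoassay (anti-ADP Eu cryptate vs ADP-d2), ex 320 nm, em 590/665 nm; signal drops as ADP forms. Enzyme 25 nM, ATP 10 uM, 30 min at 37°C after 10 min compound preincubation.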
CCT modulator: cytosolic chaperonin activity modulation. purified chaperonin ATPase assay, HTRF ADP detection, 30 min. activity change, % (no concentration beside the values), hits read low. 360,000 compounds, 0.3% hits; in the data active = activity change below about -30%
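TRiC (40 or 20 nM final, by batch activity) in 30 mM Tris pH 7.4, 100 mM KCl, 5 mM MgCl2, 1 mM DTT was treated with compound at 76 uM single dose, then 10 uM ATP, 30 min at 37 °C. ADP was read by HTRF Transcreener.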
G9a inh: inhibitors of human histone lysine methyltransferase G9a; AID 504332; Q96KQ7; 350,000 compounds, 8.8% hits; Potency, µM (series often up to 102 µM), without a hit: top-dose activity, negative = inhibition, usual class: inhibitors; G9a H3K9 monomethylation, AlphaScreen, 2 h; note: potency is the fitted concentration of half-maximal effect; nearly all actives have a fitted effect of over 75% in size
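Readings reflect AlphaScreen signal from monomethyl-H3K9 antibody detection. HMT at 20 nM; substrate b-H3K9 500 nM; cofactor SAM 20 uM; 2 h RT reaction; compounds tested as titrations in qHTS with 15 min preincubation.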
* hit, by the source's call; [ ] = another dose, or the depositor's remark. Shown are actives, neighbours in structure and some others; about 10% of the full set was active somewhere. Unless noted, calls come from the whole dose curve; as a rule, active = well fitted curve in the direction sought with a large enough effect; inconclusive = small, poorly fitted or top-dose-only effect, or another doubt; inactive = no such curve, though single readings can be large; an effect the other way counts as inactive or inconclusive. Unless noted, % is set by controls: 0 for no effect and ±100 for the full control effect.

How did COc1ccc(OC)c2c1C(=O)c1ccccc1C2=O do in these assays?
VDR inh: 10.7%; Sfp PPTase inh: 39.8µM*; PLK1 PBD block: 10.6µM*; Mm-Cpn inhibitor: -4.2%; CCT modulator: 1.6; G9a inh: -2.9%[59 µM]

What do the screens show for `CCCN1C(=O)c2ccccc2NC1c1ccc(OC)cc1O` (configuration not stated)?
VDR inh: -1.1%; Sfp PPTase inh: 6.5%; PLK1 PBD block: 1.7%; Mm-Cpn inhibitor: 0.8%; CCT modulator: -85.5*; G9a inh: -5.4%

What do the screens show for `C#C[C@@]1(O)CC[C@@H]2[C@@H]3CCC4=CC(=O)CC[C@@H]4[C@H]3CC[C@]21CC`?
VDR inh: 3.1%; Sfp PPTase inh: 22.8%; G9a inh: 14.4%[21.5 µM]

What do the screens show for `C=CCC(Nc1ccc(OC)cc1)C(=O)OCC` (configuration not stated)?
VDR inh: 2.2%; Sfp PPTase inh: 3.8%

What do the screens show for `COc1cccc2c1cc1c(=O)n(CC(=O)N3CCN(c4cccc(C(F)(F)F)c4)CC3)nc(C)n12`?
VDR inh: -7.6%; G9a inh: 0.1%[59 µM]

Results for CCOC(=O)N1CCN(Cc2c(O)ccc3ccccc23)CC1 ?
VDR inh: inconclusive; Sfp PPTase inh: -4.8%; PLK1 PBD block: 10.6µM*; Mm-Cpn inhibitor: 3.4%; CCT modulator: 0.4; G9a inh: inconclusive

What do the screens show for `CC12CC3(C)CC(C)(C1)CC(C(=O)Nc1nn[nH]n1)(C2)C3`?
VDR inh: 1.8%; Sfp PPTase inh: 15.1%; PLK1 PBD block: -0.4%; Mm-Cpn inhibitor: 1.9%; CCT modulator: -0.5; G9a inh: 35.5µM*

Results for COCCNCC(=O)N1c2ccccc2Sc2ccccc21 ?
VDR inh: -3.6%; Sfp PPTase inh: -3.9%; PLK1 PBD block: inconclusive; Mm-Cpn inhibitor: 0.3%; CCT modulator: 2.8; G9a inh: inconclusive

How did C#CC(=O)CC1(CN(Cc2ccccc2)C(=O)OC(C)(C)C)CCCCC1 do in these assays?
VDR inh: inconclusive; PLK1 PBD block: 11.9µM*; CCT modulator: -1.9

How did COc1ccc(NC(=S)N(CCc2c(C)[nH]c3ccc(C)cc23)Cc2cccnc2)cc1 do in these assays?
VDR inh: -4.7%; Sfp PPTase inh: -1.1%; PLK1 PBD block: -13.1%; Mm-Cpn inhibitor: 0.5%; CCT modulator: -2.6; G9a inh: 50.1µM*

What do the screens show for `C#CCOc1ccc(C2C(C(=O)OC)=C(C)NC3=C2C(=O)c2ccccc23)cc1OCC` (configuration not stated)?
VDR inh: -4.3%; G9a inh: 11.2µM*

Results for O=C(C1CCCN(c2nnc(-n3cccc3)s2)C1)N1CCN(c2ccccc2)CC1 (configuration not stated) ?
VDR inh: 0.9%; Sfp PPTase inh: -20.3%; PLK1 PBD block: -5.4%; Mm-Cpn inhibitor: -0.2%; CCT modulator: -1.6; G9a inh: 50.1µM*

How did NC1=NC(=O)/C(=C/c2ccc(Br)cc2)S1 do in these assays?
VDR inh: -6.6%; Sfp PPTase inh: 21.6%; PLK1 PBD block: 0.6%; Mm-Cpn inhibitor: -0.1%; CCT modulator: -0.3; G9a inh: 12.5%[0.501 µM]

What do the screens show for `C=C1C2c3ccccc3C(CC2(C)O[Si](C)(C)C)N1C(=O)OC` (configuration not stated)?
Sfp PPTase inh: -1.0%

What do the screens show for `OCCN1CCN(C(c2ccccc2Cl)c2sc3nc(-c4ccco4)nn3c2O)CC1` (configuration not stated)?
VDR inh: -6.0%; G9a inh: inconclusive

Results for COc1c(Br)cc(Br)cc1C(=O)O ?
VDR inh: -15.9%; Sfp PPTase inh: 0.4%; PLK1 PBD block: 0.4%; Mm-Cpn inhibitor: 0.4%; CCT modulator: -7.0; G9a inh: -41.5%[12.7 µM]

Results for O=C(CN1C(=O)S/C(=C\c2cc(Cl)c(O)c(Cl)c2)C1=O)Nc1ccccc1 ?
VDR inh: 7.4%; Sfp PPTase inh: 5.6%; PLK1 PBD block: inconclusive; Mm-Cpn inhibitor: 1.1%; CCT modulator: -2.2

High-throughput results as filed in PubChem.
